# Measured values: ChEMBL document CHEMBL1961873, “Compounds: GSK PKIS; Assays: Nanosyn kinase panel” (2012)
# Legend:
# [1] = biological target: 5'-AMP-activated protein kinase catalytic subunit alpha-2 (Homo sapiens) (UniProt P54646); conditions: at 1 µM
# [2] = biological target: T1, NUAK family SNF1-like kinase 1 (Homo sapiens) (UniProt O60285); conditions: at 0.1 µM
# T1 sequence (whole entry): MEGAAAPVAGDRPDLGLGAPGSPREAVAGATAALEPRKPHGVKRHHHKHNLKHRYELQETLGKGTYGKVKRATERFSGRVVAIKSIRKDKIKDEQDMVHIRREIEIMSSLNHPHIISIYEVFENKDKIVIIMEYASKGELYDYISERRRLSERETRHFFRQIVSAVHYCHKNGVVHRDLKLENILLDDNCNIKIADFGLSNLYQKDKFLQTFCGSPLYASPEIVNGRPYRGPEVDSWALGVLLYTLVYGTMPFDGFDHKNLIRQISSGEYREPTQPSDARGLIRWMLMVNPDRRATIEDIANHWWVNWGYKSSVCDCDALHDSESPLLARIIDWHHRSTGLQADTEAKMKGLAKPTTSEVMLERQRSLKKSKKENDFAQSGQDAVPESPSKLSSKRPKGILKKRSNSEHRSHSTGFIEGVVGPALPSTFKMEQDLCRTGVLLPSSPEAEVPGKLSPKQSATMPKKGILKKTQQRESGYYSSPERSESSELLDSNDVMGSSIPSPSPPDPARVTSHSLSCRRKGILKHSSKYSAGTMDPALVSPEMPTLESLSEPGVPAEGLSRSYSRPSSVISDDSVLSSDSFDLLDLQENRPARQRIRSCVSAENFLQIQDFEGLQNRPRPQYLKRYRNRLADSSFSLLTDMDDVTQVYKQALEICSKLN
# [3] = biological target: T1, NUAK family SNF1-like kinase 1 (Homo sapiens); conditions: at 1 µM
# [4] = biological target: T2, Serine/threonine-protein kinase BRSK1 (Homo sapiens) (UniProt Q8TDC3); conditions: at 0.1 µM
# T2 sequence (whole entry): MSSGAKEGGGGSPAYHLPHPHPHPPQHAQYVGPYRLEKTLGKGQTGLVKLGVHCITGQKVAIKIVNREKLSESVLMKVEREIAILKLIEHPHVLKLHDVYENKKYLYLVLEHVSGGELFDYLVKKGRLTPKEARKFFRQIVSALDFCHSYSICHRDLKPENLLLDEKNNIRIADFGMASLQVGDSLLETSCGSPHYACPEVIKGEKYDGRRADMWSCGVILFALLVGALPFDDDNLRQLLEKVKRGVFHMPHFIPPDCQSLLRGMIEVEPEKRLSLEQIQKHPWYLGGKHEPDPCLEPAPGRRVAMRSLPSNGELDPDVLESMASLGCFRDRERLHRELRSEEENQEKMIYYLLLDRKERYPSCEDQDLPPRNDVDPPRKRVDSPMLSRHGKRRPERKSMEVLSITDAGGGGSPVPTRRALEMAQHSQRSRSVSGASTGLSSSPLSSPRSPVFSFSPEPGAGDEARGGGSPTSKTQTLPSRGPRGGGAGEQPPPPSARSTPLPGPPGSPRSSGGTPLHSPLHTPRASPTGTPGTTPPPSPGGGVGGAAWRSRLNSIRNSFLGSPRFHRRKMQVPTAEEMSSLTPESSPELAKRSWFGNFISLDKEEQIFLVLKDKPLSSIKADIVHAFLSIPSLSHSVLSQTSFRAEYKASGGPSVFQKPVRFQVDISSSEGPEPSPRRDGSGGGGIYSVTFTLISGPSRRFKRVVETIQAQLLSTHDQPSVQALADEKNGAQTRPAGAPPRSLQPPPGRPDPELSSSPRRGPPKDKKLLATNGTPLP
# [5] = biological target: T2, Serine/threonine-protein kinase BRSK1 (Homo sapiens); conditions: at 1 µM
# [6] = biological target: T3, Serine/threonine-protein kinase BRSK2 (Homo sapiens) (UniProt Q8IWQ3); conditions: at 0.1 µM
# T3 sequence (whole entry): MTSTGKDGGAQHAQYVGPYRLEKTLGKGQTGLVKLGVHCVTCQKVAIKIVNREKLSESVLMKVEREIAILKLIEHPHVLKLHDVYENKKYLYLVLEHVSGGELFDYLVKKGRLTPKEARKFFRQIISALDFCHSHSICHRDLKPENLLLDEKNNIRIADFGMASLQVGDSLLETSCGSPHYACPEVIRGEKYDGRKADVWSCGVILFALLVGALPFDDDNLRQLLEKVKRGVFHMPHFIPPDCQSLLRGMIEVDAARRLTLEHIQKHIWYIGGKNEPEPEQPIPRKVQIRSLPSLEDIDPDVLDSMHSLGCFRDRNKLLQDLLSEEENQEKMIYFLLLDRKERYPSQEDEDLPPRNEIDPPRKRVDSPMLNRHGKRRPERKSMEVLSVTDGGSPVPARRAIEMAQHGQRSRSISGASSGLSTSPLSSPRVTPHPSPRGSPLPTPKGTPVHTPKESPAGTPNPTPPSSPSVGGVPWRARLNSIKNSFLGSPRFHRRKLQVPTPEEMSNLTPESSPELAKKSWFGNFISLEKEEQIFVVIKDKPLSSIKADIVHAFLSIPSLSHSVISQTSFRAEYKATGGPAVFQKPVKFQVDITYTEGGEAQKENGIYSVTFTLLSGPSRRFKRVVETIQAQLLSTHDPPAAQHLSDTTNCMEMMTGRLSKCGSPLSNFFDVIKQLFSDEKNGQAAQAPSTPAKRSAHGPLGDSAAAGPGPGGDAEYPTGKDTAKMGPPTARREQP
# [7] = biological target: T3, Serine/threonine-protein kinase BRSK2 (Homo sapiens); conditions: at 1 µM
# [8] = biological target: Calcium/calmodulin-dependent protein kinase type 1D (Homo sapiens) (UniProt Q8IU85); conditions: at 0.1 µM
# [9] = biological target: Calcium/calmodulin-dependent protein kinase type 1D (Homo sapiens) (UniProt Q8IU85); conditions: at 1 µM
# [10] = biological target: Calcium/calmodulin-dependent protein kinase type II subunit alpha (Homo sapiens) (UniProt Q9UQM7); conditions: at 0.1 µM
# [11] = biological target: Calcium/calmodulin-dependent protein kinase type II subunit alpha (Homo sapiens) (UniProt Q9UQM7); conditions: at 1 µM
# [12] = biological target: Calcium/calmodulin-dependent protein kinase type II subunit delta (Homo sapiens) (UniProt Q13557); conditions: at 0.1 µM
# [13] = biological target: Calcium/calmodulin-dependent protein kinase type II subunit delta (Homo sapiens) (UniProt Q13557); conditions: at 1 µM
# [14] = biological target: T4, Calcium/calmodulin-dependent protein kinase type IV (Homo sapiens) (UniProt Q16566); conditions: at 0.1 µM
# T4 sequence (whole entry): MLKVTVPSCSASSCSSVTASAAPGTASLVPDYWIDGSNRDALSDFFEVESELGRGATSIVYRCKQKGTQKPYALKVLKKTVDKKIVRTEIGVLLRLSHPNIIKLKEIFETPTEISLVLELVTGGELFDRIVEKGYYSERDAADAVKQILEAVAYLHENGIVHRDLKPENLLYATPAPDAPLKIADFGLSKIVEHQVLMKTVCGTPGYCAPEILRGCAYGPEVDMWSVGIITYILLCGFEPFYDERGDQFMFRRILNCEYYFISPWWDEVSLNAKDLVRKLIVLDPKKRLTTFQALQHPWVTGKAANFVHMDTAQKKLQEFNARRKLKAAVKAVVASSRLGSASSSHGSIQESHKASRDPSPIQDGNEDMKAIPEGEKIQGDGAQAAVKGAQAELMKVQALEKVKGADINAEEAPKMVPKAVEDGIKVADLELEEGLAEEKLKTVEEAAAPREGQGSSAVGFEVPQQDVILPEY
# [15] = biological target: T4, Calcium/calmodulin-dependent protein kinase type IV (Homo sapiens); conditions: at 1 µM
# [16] = biological target: T5, Serine/threonine-protein kinase Chk1 (Homo sapiens) (UniProt O14757); conditions: at 0.1 µM
# T5 sequence (whole entry): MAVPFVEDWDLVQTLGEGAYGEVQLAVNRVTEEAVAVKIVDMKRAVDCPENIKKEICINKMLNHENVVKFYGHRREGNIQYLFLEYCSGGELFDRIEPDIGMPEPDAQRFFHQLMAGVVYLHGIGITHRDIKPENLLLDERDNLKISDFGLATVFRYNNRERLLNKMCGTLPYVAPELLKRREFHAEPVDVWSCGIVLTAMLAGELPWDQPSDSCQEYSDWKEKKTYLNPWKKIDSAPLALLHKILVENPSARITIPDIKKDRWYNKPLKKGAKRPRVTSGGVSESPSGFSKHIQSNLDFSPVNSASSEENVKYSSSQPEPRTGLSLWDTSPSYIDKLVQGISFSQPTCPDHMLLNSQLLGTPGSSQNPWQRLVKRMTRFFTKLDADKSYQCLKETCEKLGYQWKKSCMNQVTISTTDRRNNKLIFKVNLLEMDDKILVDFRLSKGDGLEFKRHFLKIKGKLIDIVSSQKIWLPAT
# [17] = biological target: T5, Serine/threonine-protein kinase Chk1 (Homo sapiens); conditions: at 1 µM
# [18] = biological target: Serine/threonine-protein kinase Chk2 (Homo sapiens) (UniProt O96017); conditions: at 0.1 µM
# [19] = biological target: Serine/threonine-protein kinase Chk2 (Homo sapiens) (UniProt O96017); conditions: at 1 µM
# [20] = biological target: Death-associated protein kinase 1 (Homo sapiens) (UniProt P53355); conditions: at 0.1 µM;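 further: reported figure is the mean inhibition of DAPK1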
# Death-associated protein kinase 1 (Homo sapiens), sequence (P53355 whole entry, looked up): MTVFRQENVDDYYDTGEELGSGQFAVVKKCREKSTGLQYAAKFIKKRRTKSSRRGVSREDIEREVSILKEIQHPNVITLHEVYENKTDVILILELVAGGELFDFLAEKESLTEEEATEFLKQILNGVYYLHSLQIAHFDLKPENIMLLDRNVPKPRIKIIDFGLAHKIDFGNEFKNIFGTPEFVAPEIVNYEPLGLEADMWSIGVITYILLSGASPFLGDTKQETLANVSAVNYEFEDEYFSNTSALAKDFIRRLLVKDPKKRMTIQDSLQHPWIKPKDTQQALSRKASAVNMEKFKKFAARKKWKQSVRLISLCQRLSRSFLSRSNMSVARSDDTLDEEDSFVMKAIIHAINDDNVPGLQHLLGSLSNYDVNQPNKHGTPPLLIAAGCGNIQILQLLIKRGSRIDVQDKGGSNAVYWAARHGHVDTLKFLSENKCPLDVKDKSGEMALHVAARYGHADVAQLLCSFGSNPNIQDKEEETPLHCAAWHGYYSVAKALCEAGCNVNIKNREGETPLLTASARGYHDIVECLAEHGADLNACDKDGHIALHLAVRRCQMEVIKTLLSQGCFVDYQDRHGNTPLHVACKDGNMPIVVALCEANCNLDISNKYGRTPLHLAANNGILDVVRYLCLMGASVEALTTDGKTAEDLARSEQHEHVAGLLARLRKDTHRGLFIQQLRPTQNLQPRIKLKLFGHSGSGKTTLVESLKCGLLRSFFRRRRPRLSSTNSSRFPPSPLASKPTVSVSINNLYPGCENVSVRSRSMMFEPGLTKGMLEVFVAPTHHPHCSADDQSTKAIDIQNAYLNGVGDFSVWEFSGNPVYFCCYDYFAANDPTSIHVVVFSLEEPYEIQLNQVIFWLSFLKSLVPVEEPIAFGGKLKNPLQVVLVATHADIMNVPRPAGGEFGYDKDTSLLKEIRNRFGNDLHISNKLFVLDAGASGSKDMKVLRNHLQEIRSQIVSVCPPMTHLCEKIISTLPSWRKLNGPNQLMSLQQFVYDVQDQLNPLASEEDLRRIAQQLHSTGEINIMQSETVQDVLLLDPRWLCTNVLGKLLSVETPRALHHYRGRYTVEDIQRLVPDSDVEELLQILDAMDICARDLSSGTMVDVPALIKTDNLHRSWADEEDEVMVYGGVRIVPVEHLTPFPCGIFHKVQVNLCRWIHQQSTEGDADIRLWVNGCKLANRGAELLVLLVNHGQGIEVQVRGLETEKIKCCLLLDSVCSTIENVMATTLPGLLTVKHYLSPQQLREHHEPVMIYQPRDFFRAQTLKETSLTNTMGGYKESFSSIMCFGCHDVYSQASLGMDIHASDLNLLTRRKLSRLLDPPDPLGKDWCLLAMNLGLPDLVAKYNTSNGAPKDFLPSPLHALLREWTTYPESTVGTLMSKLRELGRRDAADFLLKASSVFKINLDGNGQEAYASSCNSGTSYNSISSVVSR
# 5'-AMP-activated protein kinase catalytic subunit alpha-2 (Homo sapiens), sequence (P54646 whole entry, looked up): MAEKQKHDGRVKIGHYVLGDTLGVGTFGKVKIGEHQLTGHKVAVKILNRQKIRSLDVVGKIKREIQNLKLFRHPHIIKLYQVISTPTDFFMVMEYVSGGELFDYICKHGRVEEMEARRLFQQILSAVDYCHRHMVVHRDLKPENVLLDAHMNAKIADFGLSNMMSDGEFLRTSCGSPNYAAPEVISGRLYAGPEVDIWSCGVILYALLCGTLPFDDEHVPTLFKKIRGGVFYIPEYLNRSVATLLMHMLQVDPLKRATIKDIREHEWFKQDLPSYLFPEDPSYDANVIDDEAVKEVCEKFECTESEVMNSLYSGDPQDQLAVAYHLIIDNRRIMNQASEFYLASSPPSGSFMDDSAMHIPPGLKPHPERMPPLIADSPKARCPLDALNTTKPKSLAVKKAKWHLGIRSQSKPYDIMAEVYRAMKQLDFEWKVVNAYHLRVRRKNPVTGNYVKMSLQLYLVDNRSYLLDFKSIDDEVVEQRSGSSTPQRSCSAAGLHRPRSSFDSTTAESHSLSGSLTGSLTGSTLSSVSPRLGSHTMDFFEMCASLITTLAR
# Calcium/calmodulin-dependent protein kinase type II subunit alpha (Homo sapiens), sequence (Q9UQM7 whole entry): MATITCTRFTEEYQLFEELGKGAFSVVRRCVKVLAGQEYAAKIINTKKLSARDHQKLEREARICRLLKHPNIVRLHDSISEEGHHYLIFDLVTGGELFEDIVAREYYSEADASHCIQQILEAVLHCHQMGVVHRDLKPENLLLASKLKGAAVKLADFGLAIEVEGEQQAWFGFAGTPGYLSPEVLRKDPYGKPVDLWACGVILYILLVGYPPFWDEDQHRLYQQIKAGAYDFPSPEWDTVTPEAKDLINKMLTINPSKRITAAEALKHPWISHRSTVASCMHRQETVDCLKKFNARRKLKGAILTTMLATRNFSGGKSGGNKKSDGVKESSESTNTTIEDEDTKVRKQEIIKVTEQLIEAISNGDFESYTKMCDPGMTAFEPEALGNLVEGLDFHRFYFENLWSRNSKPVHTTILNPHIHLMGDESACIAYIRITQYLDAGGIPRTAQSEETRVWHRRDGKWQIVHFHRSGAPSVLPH
# Serine/threonine-protein kinase Chk2 (Homo sapiens), sequence (O96017 whole entry): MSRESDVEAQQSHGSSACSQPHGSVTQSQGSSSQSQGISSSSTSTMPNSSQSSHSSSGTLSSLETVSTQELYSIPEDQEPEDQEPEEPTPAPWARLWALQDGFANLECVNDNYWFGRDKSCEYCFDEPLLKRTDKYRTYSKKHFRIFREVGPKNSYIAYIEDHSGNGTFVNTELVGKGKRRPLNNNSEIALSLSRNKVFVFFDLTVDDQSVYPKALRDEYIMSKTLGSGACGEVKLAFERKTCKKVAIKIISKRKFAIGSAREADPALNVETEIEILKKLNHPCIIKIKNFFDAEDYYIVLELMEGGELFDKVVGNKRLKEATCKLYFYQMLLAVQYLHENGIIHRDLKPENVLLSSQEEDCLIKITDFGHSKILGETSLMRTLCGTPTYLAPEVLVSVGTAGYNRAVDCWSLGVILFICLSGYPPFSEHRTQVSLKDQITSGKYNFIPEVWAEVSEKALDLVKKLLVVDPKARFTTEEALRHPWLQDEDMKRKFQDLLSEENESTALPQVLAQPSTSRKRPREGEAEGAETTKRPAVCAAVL
# Calcium/calmodulin-dependent protein kinase type 1D (Homo sapiens), sequence (Q8IU85 whole entry, looked up): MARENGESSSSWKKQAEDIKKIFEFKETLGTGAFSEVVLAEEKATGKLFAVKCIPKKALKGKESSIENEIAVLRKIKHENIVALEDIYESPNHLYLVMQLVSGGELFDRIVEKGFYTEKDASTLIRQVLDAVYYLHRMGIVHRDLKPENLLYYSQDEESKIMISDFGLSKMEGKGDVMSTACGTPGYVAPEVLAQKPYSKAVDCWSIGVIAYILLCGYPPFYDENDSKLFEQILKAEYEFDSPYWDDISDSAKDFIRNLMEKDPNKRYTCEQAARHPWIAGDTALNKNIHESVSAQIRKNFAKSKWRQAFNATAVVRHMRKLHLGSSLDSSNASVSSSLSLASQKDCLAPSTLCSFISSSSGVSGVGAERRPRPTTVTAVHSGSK
# Calcium/calmodulin-dependent protein kinase type II subunit delta (Homo sapiens), sequence (Q13557 whole entry): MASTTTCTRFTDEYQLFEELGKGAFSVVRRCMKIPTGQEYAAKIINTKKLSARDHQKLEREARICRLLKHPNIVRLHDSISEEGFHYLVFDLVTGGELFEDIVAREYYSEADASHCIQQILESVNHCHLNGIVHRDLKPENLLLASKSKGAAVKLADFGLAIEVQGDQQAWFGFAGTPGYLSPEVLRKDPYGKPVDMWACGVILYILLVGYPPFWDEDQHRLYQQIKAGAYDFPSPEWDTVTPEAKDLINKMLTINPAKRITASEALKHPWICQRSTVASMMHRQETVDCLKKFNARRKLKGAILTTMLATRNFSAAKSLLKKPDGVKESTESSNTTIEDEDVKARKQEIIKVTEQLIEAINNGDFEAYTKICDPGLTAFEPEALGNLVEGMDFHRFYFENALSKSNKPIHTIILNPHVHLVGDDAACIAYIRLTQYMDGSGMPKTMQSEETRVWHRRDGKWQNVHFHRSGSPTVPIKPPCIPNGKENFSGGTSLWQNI
Compound,inhibition [1] [%],inhibition [2] [%],inhibition [3] [%],inhibition [4] [%],inhibition [5] [%],inhibition [6] [%],inhibition [7] [%],inhibition [8] [%],inhibition [9] [%],inhibition [10] [%],inhibition [11] [%],inhibition [12] [%],inhibition [13] [%],inhibition [14] [%],inhibition [15] [%],inhibition [16] [%],inhibition [17] [%],inhibition [18] [%],inhibition [19] [%],inhibition [20] [%]
NC(=O)c1cc(-c2ccncc2)cc(-c2ccccc2)c1N,4.03,0.7,1.68,2.46,4.23,1.64,2.72,0.15,1.27,2.51,3.97,4.41,4.63,0.2,-0.82,-1.87,-2.65,-1.34,-0.01,-2.69
C#Cc1cccc(Nc2ncnc3ccc(OCCCCNCCS(C)(=O)=O)cc23)c1,4.43,4.55,12.9,1.77,7.62,3.96,10,-0.65,0.48,3.18,3.33,3,5.51,-0.65,-2.02,1.45,4.94,2.64,7.73,3.32
N#Cc1ccc(Oc2nccc(-c3c(-c4ccc(F)cc4)ncn3C3CCNCC3)n2)cc1,3.23,-1.37,0.67,-2.05,0.23,0.71,2.75,0.44,0.96,2.95,0.01,3.46,5.08,-1.84,6.38,1.81,-0.27,4.28,4.2,2.55
COc1cc(Nc2ncc3c(C)nc(-c4cccc(Oc5ccccc5)c4)n3n2)cc(OC)c1OC,7.86,4.33,26.4,1.68,2.44,0.74,3.26,1.34,3.48,3.17,4.08,3.36,3.83,1.65,4.26,3.9,10.2,7.97,11.6,8.86
NS(=O)(=O)c1ccc(N/N=C2\C(=O)Nc3ccc(-c4cnco4)cc32)cc1,11.8,5.26,35.2,2.76,14.5,3.56,23.8,-0.53,2.62,0.21,4.17,2.48,16.3,-0.57,-0.99,-0.45,6.95,0.92,5.7,-1.79
CCc1ccc(Oc2nccc(-c3c(-c4ccc(F)cc4)ncn3C3CCNCC3)n2)cc1,7.27,-0.89,3.95,1.81,-0.56,1.84,3.86,1.54,3.63,4.59,5.86,4.44,7.05,2.89,5.14,4.54,6.62,3.02,5.66,4.58
CCc1nccc2c1nc(-c1nonc1N)n2CC,2,2.71,4.47,0.98,4.27,2.16,4.53,1.07,1.8,0.2,2.34,2,3.76,2.07,1.55,1.61,-3.41,-1.09,-0.94,0.87
O=C1Nc2ccc(I)cc2C1=Cc1cc(Br)c(O)c(Br)c1,3.18,-1.04,3.51,3.87,0.15,0.3,2.23,1.27,2.96,4.96,7.25,3.27,9.08,0.52,4.99,0.05,-0.68,4.44,9.44,1.46
COc1ccc2cc(-c3c(-c4ccncc4)nc(-c4ccc([S+](C)[O-])cc4C)n3C)ccc2c1 (stereo not given),1.05,-1.98,4.95,-0.02,3.28,0.33,3.47,0,1.15,-2.89,-1.04,-0.62,0.45,0.58,1.17,-4.29,-9.96,-6.42,-5.67,-9.46
COc1cc(C)c(N(C)C(=O)CN(C)C)cc1Nc1nc(Nc2cccc(F)c2C(N)=O)c2cc[nH]c2n1,3.07,0.7,4.1,0.88,-0.02,0.05,0.83,1.27,2.67,3.48,4.38,3.09,3.38,1.4,4.78,-4.87,-0.94,2.55,8.44,0.19
Fc1ccc(-c2ncn(C3CCNCC3)c2-c2ccnc(Oc3ccc4c(c3)OCO4)n2)cc1,4.45,1.79,3.25,0.76,6.01,3.69,5.73,-0.69,0.53,6.35,12.6,2.69,3.08,0.19,0.41,-3.37,-1.58,-2.12,-3.43,-1.22
COc1ccc2cc(-c3c(-c4ccncc4)nc(-c4ccc(S(C)(=O)=O)cc4C)n3C)ccc2c1,3.5,-2.12,4.31,1.72,1.23,1.12,3.04,1.08,1.85,2.82,3.89,3.49,3.21,0.37,0.96,-2.73,-3.07,-2.23,-0.36,-2.52
Nc1nccc(-c2c(-c3ccc(F)cc3)ncn2C2CCC(O)CC2)n1 (stereo not given),-1.6,9.02,39.9,0.33,1.44,1.13,1.19,-2.47,-0.75,-3.31,-3.25,-1.92,1.53,9.35,-0.1,-3.08,0.13,-1.95,-1.72,-1.1
